PubChem BioAssay (NCATS)
Several values for one entry are separate records, joined by “and”; a condition that tells them apart may be missing. Equal entries are not always repeated. Results filed as inconclusive are left out. Unmarked numbers belong to inactive results. Activity calls are given as the source filed them. Calls follow the shape of the dose curve; as a rule, active = well fitted inhibition curve with a large enough effect in the signal ratio, with a control signal flat (not every such curve was filed as active); inconclusive = small, poorly fitted or top-dose-only effect, or effect the other way, or a change in a side signal; inactive = flat fitted curve, though single readings scatter; the % refers to the signal ratio.

Each molecule was assayed against Glucocorticoid receptor (Homo sapiens) (UniProt P04150) (assay: qHTS assay for small molecule antagonists of glucocorticoid receptor signaling (AID 588533)). Details: HeLa MMTV-bla, GRE beta-lactamase ratio, antagonist mode, 18 h; series mostly up to 76.8 µM; activity change, negative = inhibition: at the top concentration.
Chain of Glucocorticoid receptor (Homo sapiens) (P04150 whole entry, looked up): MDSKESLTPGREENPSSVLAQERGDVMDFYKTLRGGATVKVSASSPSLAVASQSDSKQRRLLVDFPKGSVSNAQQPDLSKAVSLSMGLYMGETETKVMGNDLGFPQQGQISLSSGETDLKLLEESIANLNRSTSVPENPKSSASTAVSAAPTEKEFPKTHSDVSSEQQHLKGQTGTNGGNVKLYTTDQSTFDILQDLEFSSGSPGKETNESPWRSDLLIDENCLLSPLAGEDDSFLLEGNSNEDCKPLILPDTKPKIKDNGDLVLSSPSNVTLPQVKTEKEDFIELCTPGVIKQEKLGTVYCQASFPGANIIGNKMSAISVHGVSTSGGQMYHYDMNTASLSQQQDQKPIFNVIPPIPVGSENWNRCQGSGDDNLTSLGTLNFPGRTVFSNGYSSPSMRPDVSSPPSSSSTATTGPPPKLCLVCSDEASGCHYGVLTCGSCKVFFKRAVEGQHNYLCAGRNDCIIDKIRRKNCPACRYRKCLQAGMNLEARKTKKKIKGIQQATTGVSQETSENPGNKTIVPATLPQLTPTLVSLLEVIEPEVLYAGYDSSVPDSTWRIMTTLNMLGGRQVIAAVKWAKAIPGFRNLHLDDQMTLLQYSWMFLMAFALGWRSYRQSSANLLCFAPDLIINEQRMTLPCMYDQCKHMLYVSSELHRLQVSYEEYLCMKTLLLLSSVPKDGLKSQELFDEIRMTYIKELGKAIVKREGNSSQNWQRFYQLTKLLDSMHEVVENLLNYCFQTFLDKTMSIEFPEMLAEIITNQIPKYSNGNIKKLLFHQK
Excerpt: NIH Chemical Genomics Center [NCGC] U.S. Environmental Protection Agency [EPA] National Institutes of Environmental Health Sciences [NIEHS] National Toxicology Program [NTP] NCGC Assay Overview The Glucocorticoid receptor (GR), a nuclear receptor subfamily member and its natural ligands includes […] etc. The GR is a validated drug target for inflammation. GR ligands such as dexamethasone are clinically available as anti-inflammatory drugs. Glucocorticoids implicate a role in carbohydrate, protein and lipid metabolisms and programmed cell death. They are also a component of many chemotherapy regimens for the treatment of leukemias, lymphomas, and myelomas because of their role in the induction of apoptosis.
NCGC Assay Protocol Summary Using a beta-lactamase reporter-gene under control of glucocorticoid response element (GRE), a cell-based assay [CellSensor MMTV-bla HeLa cell line assay developed by Invitrogen] was used to measure GR ligands signaling. CellSensor MMTV-bla HeLa cells were used with assay medium containing 1% charcoal/dextran treated FBS, 0.1 mM NEAA, 1 mM sodium pyruvate and 25mM HEPES. The assay was performed in clear bottom black Greiner 1536-well plates. Library compounds were measured for their ability to inhibit the reporter gene activity. Compounds were screened in a titration series in 1536-well format. […] Data was normalized relative to Dexamethasone control (2 nM, 100%), and DMSO only wells (basal, 0%). Concentration-response titration points for each compound were fitted to the Hill equation yielding concentrations of half-maximal inhibition (IC50) and maximal response (efficacy) values. qHTS protocol for GR beta-lactamase assay in antagonist mode [Step] [Parameter] [Value] [Description] 1. Reagent; 5 uL; 1500 cells/well 2. Incubation; 37 C for 3-5 hrs 3. Compounds; 23 nL; 0.59 nM to 92 uM 4. […] Agonist (Stimulator); 1uL; Dexamethasone at 2 nM (final) concentration 6. Incubation; 37 C for 18 hrs 7. Detection reagent; 1 uL of CCF4-dye 8. Incubation; RT for 2 hrs 9. Detection; Fluorescence; Envision plate reader
% is scaled to controls: 0 for no effect and ±100 for the full control effect.

In order of rising “activity change, negative = inhibition” value:
1. CO[C@@H]1[C@H](OC(=O)/C=C/C=C/C=C/C=C/C(=O)O)CC[C@]2(CO2)[C@H]1[C@@]1(C)O[C@@H]1CC=C(C)C  -26.7%
2. Nc1ccc(N=Nc2ccccc2)c(N)n1  -23.4%
3. Cc1ncc[nH]1  -16.1%
4. N[C@@H](Cc1cc(I)c(Oc2ccc(O)c(I)c2)c(I)c1)C(=O)O  -9.45%
5. O=c1n(CC2CO2)c(=O)n(CC2CO2)c(=O)n1CC1CO1 (stereo not drawn)  -8.93%
6. CCCCCCCCCCCCCCCCCC(=O)OC[C@@H](O)[C@H]1OC[C@H](O)[C@H]1O  -2.77%
7. O=C(OCc1ccccc1)c1ccc(O)cc1  -2.76%
8. O=P(O)(O)O  -2.02%
9. C[C@H](CCC(=O)O)[C@H]1CC[C@H]2[C@@H]3[C@H](O)C[C@@H]4C[C@H](O)CC[C@]4(C)[C@H]3C[C@H](O)[C@]12C  -0.385%
10. NCCO/C=C/[C@H](N)C(=O)O  0.316%
11. [O-][N+](=Nc1ccccc1)c1ccccc1  0.974%
12. CC1=CC(=O)NS(=O)(=O)O1  2.98%
13. Cc1ccc(S(=O)(=O)NCl)cc1  3.03%
14. ClC(Cl)Cl  3.52%
15. OCc1ccccc1  3.6%
16. C=CC(C)(O)CC/C=C(\C)CCC=C(C)C (stereo not drawn)  5.43%
17. Cc1ccc(S(=O)(=O)O)cc1C  5.66%
18. CC(C)CCCCCCc1ccc(O)cc1  7.58%
19. OC[C@H]1O[C@@H]2O[C@H]3[C@H](O)[C@@H](O)[C@@H](O[C@H]4[C@H](O)[C@@H](O)[C@@H](O[C@H]5[C@H](O)[C@@H](O)[C@@H](O[C@H]6[C@H](O)[C@@H](O)[C@@H](O[C@H]7[C@H](O)[C@@H](O)[C@@H](O[C@H]1[C@H](O)[C@H]2O)O[C@@H]7CO)O[C@@H]6CO)O[C@@H]5CO)O[C@@H]4CO)O[C@@H]3CO  9.38%
20. CCOC(C)OCC  10.2%
21. CO/N=C(/C(=O)N[C@@H]1C(=O)N2C(C(=O)O)=C(COC(N)=O)CS[C@H]12)c1ccco1  12.2%
22. CC1=CCC2CC1C2(C)C (stereo not drawn)  15.7%
23. CCCCC  23.6%

For `OB(O)O`, the Potency was “inactive”.
With `C=C(C)C1CC=C(C)CC1` (stereo not drawn) the Potency was “inactive”.
`OCCOCCOCCO` was tested, and the Potency was “inactive”.
For `C[C@H]1O[C@@H](O[C@H]2[C@@H](O)C[C@H](O[C@H]3[C@@H](O)C[C@H](O[C@H]4CC[C@@]5(C)[C@H](CC[C@@H]6[C@@H]5C[C@@H](O)[C@]5(C)[C@@H](C7=CC(=O)OC7)CC[C@]65O)C4)O[C@@H]3C)O[C@@H]2C)C[C@H](O)[C@@H]1O`, the Potency was 1 µM (active) and 562 nM (active).
`OCC(O)CO` was tested, and the Potency was “inactive”.
